D2 PAM-1: HTS Assay for Positive Allosteric Modulators of the Human D2 Dopamine Receptor: Primary Screen for Potentiators; D(2) dopamine receptor (Homo sapiens), P14416; HEK293 T-REx D2, calcium flux, EC20 dopamine potentiation; potentiation, % at 10 µM; hit rate 0.34% among 340,000;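 active = potentiation over 3 SD above the plate norm, cut at about 30% in these data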; note: 0% is about no effect
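Potentiation of an EC20 dopamine calcium response is measured in a force-coupled, tetracycline-inducible Hek293 Trex D2 line. Compound-only kinetic reads over 180 s flag agonists before dopamine addition.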
D2 ag-1: Beta-Arrestin HTS for Positive Allosteric Modulators of the Human D2 Dopamine Receptor: Agonists. DiscoveRx PathHunter D2 beta-arrestin, luminescence, 90 min; 100% = 57 uM dopamine signal. activation, % (no concentration beside the values). hit rate 0.084% among 360,000. AID 624465, 2012; in the data active = activation above about 40%
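Agonist mode: compounds alone added to overnight-plated D2 PathHunter cells for 90 min at 37 C, with 57 uM final dopamine (EC100) defining full response. Beta-arrestin recruitment detected by chemiluminescent reagent, read after 1 h at ambient temperature.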
D2 PAM-2: Beta-Arrestin HTS for Positive Allosteric Modulators of the Human D2 Dopamine Receptor: Potentiators | hit rate 0.23% among 360,000 | AID 624464, 2012 | DiscoveRx D2 beta-arrestin cells, luminescence, 90 min; 100% = 57 uM dopamine signal | potentiation, % (test concentration not listed); in the data active = potentiation above about 50%
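PathHunter beta-arrestin assay in DiscoveRx D2 cells. Compounds were added with an EC20 of dopamine (50 nM final) for 90 min at 37 deg C. Luminescence was read 1 h after detection reagent, with 57 uM dopamine as the EC100 control.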
D2 ag-2: HTS Assay for Allosteric Agonists of the Human D2 Dopamine Receptor: Primary Screen for Agonists; activation, % at 2 µM; hit rate 0.53% among 340,000; HEK293 T-REx D2 cells, calcium flux agonist mode; D(2) dopamine receptor (Homo sapiens), P14416;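 active = activation over 3 SD above normal in the single-dose calcium agonist read, cut at about 30% in these data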; note: 0% is about no effect
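Tetracycline-induced HEK293 Trex cells with D2 receptor force-coupled to calcium signaling, plated overnight at 30 C and loaded with no-wash calcium dye. Calcium flux read kinetically for 180 s after compound addition; responses flag agonists.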
B2AR arrestin: qHTS assay of beta-arrestin-biased ligands of beta2-adrenergic receptor. Potency, µM (doses to about 46.1 µM), inactives show at the highest dose activation, hits mostly activators. Beta-2 adrenergic receptor (Homo sapiens), P07550. hit rate 0.02% among 330,000. AID 492947, 2010. beta-arrestin recruitment to beta2AR, cell-based reporter;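 note: potency is the fitted concentration of half-maximal effect; 0% = DMSO controls and full agonism = EC100 isoproterenol or metaproterenol; nearly all actives have a fitted effect of over 65% in size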
Target sequence (P07550 whole entry, looked up): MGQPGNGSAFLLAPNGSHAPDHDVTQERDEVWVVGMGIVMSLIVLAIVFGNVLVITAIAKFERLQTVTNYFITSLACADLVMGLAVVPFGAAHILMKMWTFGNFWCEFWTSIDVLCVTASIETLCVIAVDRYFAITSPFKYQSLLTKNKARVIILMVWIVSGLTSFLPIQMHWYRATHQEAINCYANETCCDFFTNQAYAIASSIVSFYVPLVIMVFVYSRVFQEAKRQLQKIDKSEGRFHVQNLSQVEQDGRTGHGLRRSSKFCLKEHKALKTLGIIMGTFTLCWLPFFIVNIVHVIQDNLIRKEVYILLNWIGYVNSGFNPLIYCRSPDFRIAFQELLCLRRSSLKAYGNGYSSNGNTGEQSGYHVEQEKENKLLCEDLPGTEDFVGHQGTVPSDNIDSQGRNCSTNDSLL
D2 antag: HTS Assay for Allosteric Antagonists of the Human D2 Dopamine Receptor: Primary Screen for Antagonists | D(2) dopamine receptor (Homo sapiens), P14416 | HEK293 TREx D2 cells, calcium flux, dopamine EC80 | inhibition, % at 10 µM | hit rate 2% among 340,000 | AID 485344, 2010; in the data active = inhibition above about 30%; inactive = below that, where a call was filed; note: 0% is about no effect
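Read-out: kinetic calcium fluorescence (1 cycle/s) in inducible HEK293 T-REx D2 cells after an EC80 dopamine addition that followed 180 s compound preincubation. Loss of the dopamine response indicates antagonism.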
D3 arrestin ag: qHTS of D3 Dopamine Receptor Agonist: D3 Dopamine Receptor B-arrestin Agonist Confirmatory Assay | hit rate 4% among 2,300 | shares compounds with D2 ag-2 | DiscoveRx D3 beta-arrestin cells, luminescence, 90 min | Potency, µM (series often up to 76.9 µM), inactives show at the top dose activation, hits mostly activators;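 note: potency is the fitted concentration of half-maximal effect; 100% = dopamine control response; nearly all actives have a fitted effect of over 70% in size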
D2 ag-3: qHTS of D3 Dopamine Receptor Agonist: D2 Dopamine Receptor B-arrestin Agonist Counterscreen | shares compounds with D2 ag-2 | Potency, µM (top dose mostly 76.9 µM), without a hit: at the top dose activation, usual class: activators | hit rate 5.9% among 2,300 | DiscoveRx PathHunter D2 beta-arrestin, luminescence, 90 min; response scale: percent relative to full dopamine signal | AID 720507, 2013; note: potency is the fitted concentration of half-maximal effect; % of control where 0% means no effect; nearly all actives have a fitted effect of over 70% in size
Starred values were filed as active, the others as inactive. In the library only some 2.4% were active in any assay of this set; here they are far more common. Unless noted, calls come from the whole dose curve; as a rule, active = well fitted activation curve with a large enough effect; inconclusive = small, poorly fitted or top-dose-only effect; inactive = flat fitted curve, though single readings scatter.

For Cc1cccc(C(=O)NC(=S)NNC(=O)Cc2ccccc2)c1 the results were D2 PAM-1 -2.8, D2 ag-1 -6.6, D2 PAM-2 18.3, D2 ag-2 36.7*, B2AR arrestin -0.8%, D2 antag 6.6, D3 arrestin ag -9.4% and D2 ag-3 -9.2%.
For CC(C)(C)C(=O)NC(=S)NNC(=O)c1sc2ccccc2c1Cl the results were D2 PAM-1 9.3, D2 ag-1 -10.6, D2 PAM-2 -9.0, D2 ag-2 146.0*, B2AR arrestin 0.0%, D2 antag 56.6*, D3 arrestin ag -26.0% and D2 ag-3 -12.0%.
`Cc1nc(SCc2ccccc2)c([N+](=O)[O-])[nH]1` gave D2 PAM-1 -1.3, D2 ag-1 -4.9, D2 PAM-2 -10.5, D2 ag-2 0.2, B2AR arrestin 1.3%, D2 antag 22.0, D3 arrestin ag -23.4% and D2 ag-3 -7.0%.
`Nc1ccn(CC(=O)NCCNc2ccc([N+](=O)[O-])cn2)c(=O)n1` gave D2 PAM-1 -11.0, D2 ag-1 -3.6, D2 PAM-2 -6.1, D2 ag-2 -0.5, B2AR arrestin 0.0%, D2 antag -1.5, D3 arrestin ag -6.9% and D2 ag-3 -5.5%.
Screening CC1CN(CCc2ccccc2)C(C)C/C1=N/O (centres undefined) returned D2 ag-1 -2.1 and D2 PAM-2 -14.9.
For CNC(C)C(=O)NC(C(=O)N1CCCC1C(=O)NNc1ccccc1)C(C)C (centres undefined) the results were D2 PAM-1 -5.4, D2 ag-1 -3.9, D2 PAM-2 -9.7, D2 ag-2 0.7, B2AR arrestin -0.1%, D2 antag -7.9, D3 arrestin ag -5.8% and D2 ag-3 -6.4%.
Screening Cc1ccc(S(=O)(=O)N(Cc2cccnc2)Cc2cc3ccccc3[nH]c2=O)cc1 returned D2 PAM-1 2.5, D2 ag-1 -2.4, D2 PAM-2 3.9, D2 ag-2 0.0, B2AR arrestin -0.2%, D2 antag 93.9*, D3 arrestin ag -1.5% and D2 ag-3 1.5%.
`O=C(Cn1cnc2c(NCc3ccccc3)ncnc21)NCc1ccccc1` gave D2 ag-1 -1.7, D2 PAM-2 -5.6 and B2AR arrestin 0.2%.
`CCCN(CC(=O)Nc1ccccc1OC)C(=O)CSC(=S)N1CCCC1` gave D2 PAM-1 0.9, D2 ag-1 -4.8, D2 PAM-2 -3.5, D2 ag-2 2.1, B2AR arrestin -0.4%, D2 antag -0.1, D3 arrestin ag 1.7% and D2 ag-3 -3.5%.
Screening CN(C(=O)C(C)(C)C)c1ccc(OCC(=O)N2CCc3ccccc3C2)cc1 returned D2 PAM-1 -8.8, D2 ag-1 -0.1, D2 PAM-2 -2.6, D2 ag-2 0.6, B2AR arrestin -0.3% and D2 antag -16.0.
CCCCn1c(N)c(N(CCC(C)C)C(=O)C2CC(=O)N(CCc3ccc(OC)c(OC)c3)C2)c(=O)[nH]c1=O (centres undefined) was read as D2 PAM-1 5.8, D2 ag-1 -0.8, D2 PAM-2 4.1, D2 ag-2 -0.2, B2AR arrestin 0.1%, D2 antag 8.5, D3 arrestin ag -0.8% and D2 ag-3 -4.0%.
For COc1ccc(CSc2nc(C)cc(=O)[nH]2)cc1Br the results were D2 PAM-1 2.2, D2 ag-1 -1.2, D2 PAM-2 -0.2, D2 ag-2 1.2, B2AR arrestin 0.0% and D2 antag 2.7.
For CC(OC(=O)Cc1ccc(Cl)cc1)C(=O)NC1CCCCC1C (centres undefined) the results were D2 PAM-1 0.7, D2 ag-1 1.3, D2 PAM-2 0.8, D2 ag-2 -0.3, B2AR arrestin -0.6%, D2 antag -2.9, D3 arrestin ag -0.4% and D2 ag-3 -3.4%.
O=S(=O)(c1cccc2cccnc12)N1CCCc2ccccc21 was read as D2 PAM-1 -1.9, D2 ag-1 -4.9, D2 PAM-2 -3.8, D2 ag-2 -0.1, B2AR arrestin -1.2% and D2 antag 1.4.
For O=C(Cn1cc([N+](=O)[O-])cn1)N1CCc2ccccc21 the results were D2 PAM-1 -4.8, D2 ag-1 -2.3, D2 PAM-2 -7.0, D2 ag-2 0.5, B2AR arrestin -0.4% and D2 antag -5.7.
Screening Cn1nnnc1Sc1ccc([N+](=O)[O-])cc1Cl returned D2 PAM-1 2.1, D2 ag-1 7.2, D2 PAM-2 19.1, D2 ag-2 1.3, B2AR arrestin 0.3% and D2 antag -17.8.
O=C(Nc1ccc2ccccc2c1)N1CCCN(CCOc2ccccc2)CC1 was read as D2 PAM-1 -21.9, D2 ag-1 2.6, D2 PAM-2 -6.1, D2 ag-2 38.0*, B2AR arrestin -0.2%, D2 antag -0.6, D3 arrestin ag 10.2% and D2 ag-3 1.2%.
For OCC1(CCc2ccccc2)CCN(Cc2cnc(N3CCCC3)s2)CC1 the results were D2 ag-1 -3.2, D2 PAM-2 -34.3 and B2AR arrestin -0.1%.
For CCOC(=O)c1[nH]c(C)c(C(=O)N2CCOCC2)c1C the results were D2 PAM-1 3.1, D2 ag-1 -0.4, D2 PAM-2 -0.8, D2 ag-2 1.1, B2AR arrestin -0.1% and D2 antag 3.3.
Cc1cc(Cl)c(OCCOCCN2CCCC(C)C2)c(Br)c1 (centres undefined) was read as D2 PAM-1 -13.0, D2 ag-1 0.8, D2 PAM-2 -13.2, D2 ag-2 -1.3, B2AR arrestin -0.9% and D2 antag 29.8.
O=C(COC(=O)c1cccc(Cl)c1)Nc1cc(S(=O)(=O)N2CCOCC2)ccc1N1CCOCC1 was read as D2 ag-1 -1.6 and D2 PAM-2 -14.5.
Cc1c(C(=O)N2CCN(c3ccccc3)CC2)oc2c(Cl)cccc12 was read as D2 PAM-1 7.4, D2 ag-1 0.5, D2 PAM-2 -10.5, D2 ag-2 -1.3, B2AR arrestin 0.2%, D2 antag 13.2, D3 arrestin ag -6.4% and D2 ag-3 -2.9%.
`O=C(CSc1nc2ccccc2nc1Cc1ccccc1)N1CCCc2ccccc21` gave D2 PAM-1 -0.7 and D2 ag-2 0.4.
